Measured values taken from paper PMC5540273 (PLoS ONE, 2017).

Columns and labels:
Details in all cases: concentration: 1 μM, replicates: in singlicate; n = 1
[1] = system: AAK1
[2] = system: ABL1-nonphosphorylated
[3] = system: ABL1-phosphorylated
[4] = system: ABL2
[5] = system: ACVR1B
[6] = system: ACVR1
[7] = system: ACVR2A
[8] = system: ACVR2B
[9] = system: ACVRL1
[10] = system: T1, ADCK3
T1 construct: gene CABC1

[11] = system: ADCK4
[12] = system: AKT1
[13] = system: AKT2
[14] = system: AKT3
[15] = system: ALK
[16] = system: T2, AMPK-alpha1
T2 construct: gene PRKAA1

[17] = system: T3, AMPK-alpha2
T3 construct: gene PRKAA2

[18] = system: ANKK1
[19] = system: T4, ARK5
T4 construct: gene NUAK1

[20] = system: T5, ASK1
T5 construct: gene MAP3K5
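Also: KINOMEscan kinase panel screen.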

SMILES	%Inh [1]	%Inh [2]	%Inh [3]	%Inh [4]	%Inh [5]	%Inh [6]	%Inh [7]	%Inh [8]	%Inh [9]	%Inh [10]	%Inh [11]	%Inh [12]	%Inh [13]	%Inh [14]	%Inh [15]	%Inh [16]	%Inh [17]	%Inh [18]	%Inh [19]	%Inh [20]
CSc1cccc2c(-c3ccncn3)c(-c3ccc(F)cc3)nn12 [GW514786]	0%	0%	0%	12%	43%	0%	0%	7%	0%	68%	35%	0%	0%	4%	29%	32%	0%	0%	12%	0%
COc1ccc(CNC(=O)NC2CCN(c3ccnc(Nc4ccc(F)cc4)n3)CC2)cc1 [GSK1379788]	13%	0%	0%	0%	0%	0%	0%	0%	0%	9%	49%	0%	0%	0%	20%	0%	0%	0%	5%	0%
CC(C)c1nc(-c2cccc(NS(=O)(=O)c3c(F)cccc3F)c2F)c(-c2ccnc(Nc3ccc(N4CCOCC4)nc3)n2)s1 [GSK2008607]	0%	99.8%	99.3%	99.4%	90.5%	43%	0%	86%	11%	100%	100%	0%	0%	0%	28%	97%	98.8%	29%	0%	0%
COc1cc(Nc2nccc(N3CCC(NC(=O)Nc4cccc(C(C)=O)c4)C3)n2)cc(OC)c1OC (stereo not shown) [GSK1379753]	65%	0%	0%	17%	0%	0%	0%	100%	0%	0%	55%	0%	0%	0%	44%	0%	0%	41%	27%	0%
Cn1cc(-c2ccc3c(c2)CCN3C(=O)Cc2cccc(Cl)c2)c2c(N)ncnc21 [GSK2606590]	30%	78%	30%	53%	0%	0%	0%	53%	0%	0%	1%	0%	10%	0%	30%	4%	20%	0%	13%	9%
COC(=O)Nc1nc2ccc(Oc3ccc(NC(=O)Nc4cc(C(F)(F)F)ccc4F)cc3)cc2n1C.Cl [GW692089]	0%	98.4%	49%	84%	0%	0%	0%	0%	0%	0%	33%	0%	0%	0%	3%	0%	22%	31%	16%	40%
Cn1cc(-c2ccc3c(c2)CCN3C(=O)Cc2cccc(F)c2)c2c(N)ncnc21 [GSK2603358]	18%	58%	41%	35%	0%	0%	0%	69%	0%	2%	35%	0%	9%	0%	20%	7%	22%	0%	17%	11%
Cc1ccc(C(=O)N2CC[C@@H](O)C2)cc1-n1c(C)cc(OCc2ccc(F)cc2F)c(Br)c1=O	0%	92.1%	90.5%	72%	12%	0%	31%	0%	0%	0%	66%	0%	0%	0%	0%	2%	0%	0%	0%	0%
CC(C)(C)c1ccc2nccc(Nc3cccc(O)c3)c2c1 [GW856795]	0%	86%	85%	33%	0%	8%	26%	63%	0%	0%	41%	0%	0%	0%	39%	0%	0%	0%	0%	0%
COC(=O)Nc1nc2cc(Oc3ccc(NC(=O)Nc4cc(C(F)(F)F)ccc4F)cn3)ccc2[nH]1.Cl.Cl [GW681170]	51%	99.1%	74%	82%	0%	0%	0%	0%	0%	2%	19%	0%	0%	0%	6%	19%	23%	8%	0%	10%
Cl.Cl.NCC(C(=O)Nc1cc(Br)c(-c2ccnc3[nH]ccc23)s1)c1ccccc1 (stereo not shown) [GSK1269851]	78%	14%	32%	35%	67%	47%	0%	5%	0%	65%	95.7%	61%	25%	66%	39%	0%	0%	0%	0%	0%
CCS(=O)(=O)c1ccc(OC)c(Nc2nccc(-c3c(-c4cccc(NC(=O)c5c(F)cccc5F)c4)nn4ncccc34)n2)c1 [GSK326180]	22%	4%	10%	10%	0%	10%	0%	0%	0%	0%	18%	0%	15%	0%	25%	2%	27%	0%	18%	20%
COc1ccc(Nc2nccc(N3CCC(NC(=O)Nc4cccc(OC)c4)C3)n2)cc1 (stereo not shown) [GSK1379742]	4%	0%	0%	12%	0%	7%	0%	0%	0%	1%	14%	0%	0%	0%	25%	1%	0%	0%	25%	5%
O=C(O)C(F)(F)F.O=C(O)C(F)(F)F.O=c1[nH]ccc2nc(N[C@@H]3CCCNC3)nc(Nc3ccc(S(=O)(=O)N4CCOCC4)cc3)c12 [GSK2177277]	91.6%	47%	84%	46%	2%	91.1%	29%	53%	9%	0%	0%	0%	0%	0%	97.4%	97.6%	98.1%	98.1%	100%	0%
Nc1ncnc2c1nc(-c1ccccc1)n2-c1ccccc1 [SKF-97293]	0%	8%	0%	2%	7%	0%	4%	0%	14%	11%	0%	2%	3%	16%	52%	23%	31%	29%	0%	0%
Cc1ccc(S(=O)(=O)Nc2ccc(Nc3nccc(Nc4cccc5[nH]ncc45)n3)cc2)cc1 [GSK581271]	27%	11%	31%	64%	8%	32%	0%	57%	30%	41%	87%	0%	0%	0%	24%	0%	0%	0%	5%	0%
O=C(Nc1cccc(-c2nn3ccccc3c2-c2ccnc(Nc3cccc(C(F)(F)F)c3)n2)c1)c1c(F)cccc1F [GSK292658]	0%	11%	0%	21%	0%	0%	0%	0%	0%	0%	0%	0%	8%	2%	0%	0%	13%	13%	12%	2%
